Results from PubChem BioAssay (EPA / NIEHS).
Activity calls are given as the source filed them. Rule for the calls: active = hit-call score of the fitted dose curve at least 0.9, where 1 is the maximum; inactive = score below 0.9.

assay: ATG_PXRE_CIS: Attagene CIS-FACTORIAL HepG2 Assay for human Pregnane X Receptor Element (PXRE) (AID 2282957); conditions: HepG2 Attagene CIS-FACTORIAL PXRE reporter, mRNA; actives raise or lower the signal
Method in brief: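 Multiplexed cis-reporter assay in transiently transfected human HepG2 cells; 24 h chemical exposure. Reporter transcripts quantified by RT-PCR with fluorescent labeling and capillary electrophoresis.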

SMILES | outcome | AC50
O=C1C(Cl)=C(Cl)C(=O)C(Cl)=C1Cl | inactive | 
N#CCCCCC#N | inactive | 
CC1CCC(=O)O1 (centres undefined) | inactive | 
COc1cc(OC)c(OC)cc1C=O |  | 50.5 µM (active)
CC(C)c1ccc(O)cc1 |  | 33.6 µM (active)
CC(C)(c1cc(Cl)c(O)c(Cl)c1)c1cc(Cl)c(O)c(Cl)c1 | inactive | 
O=C(NCNC(=O)NC1C(=O)NC(=O)N1CO)NC1C(=O)NC(=O)N1CO (centres undefined) | inactive | 
COCC(=O)N(c1c(C)cccc1C)N1CCOC1=O |  | 29.9 µM (active)
CC(C)CCCCCCCOP(=O)(Oc1ccccc1)Oc1ccccc1 |  | 0.408 µM (active)
CCC1CCC(=O)O1 (centres undefined) |  | 27.3 µM (active)
C=COCCCl | inactive | 
C=CCN(CC=C)C(=O)C(Cl)Cl |  | 43.9 µM (active)
CC[N+](=O)[O-] | inactive | 
CC(Cc1ccc(C(C)(C)C)cc1)CN1C[C@@H](C)O[C@@H](C)C1 (some centres undefined) |  | 4.18 µM (active)
[Cl-].[Cl-].[Cl-].[Yb+3] | inactive | 
CCOC(=O)N(C)N=O |  | 26.1 µM (active)
O=CNC(N1CCN(C(NC=O)C(Cl)(Cl)Cl)CC1)C(Cl)(Cl)Cl (centres undefined) |  | 7.22 µM (active)
CCC[N+](=O)[O-] | inactive | 
CC(C)C#N |  | 27.6 µM (active)
S=c1[nH]c2ccccc2[nH]1 | inactive | 
c1ccc(Nc2ccc3ccccc3c2)cc1 |  | 10.3 µM (active)
CC=Cc1ccc2c(c1)OCO2 | inactive | 
Cc1ccc(OP(=O)(Oc2ccc(C)cc2)Oc2ccc(C)cc2)cc1 (tested in a mixture with another compound) |  | 0.519 µM (active)
ClC1=C(Cl)[C@]2(Cl)[C@@H]3[C@@H](Cl)[C@H](Cl)C[C@@H]3[C@@]1(Cl)C2(Cl)Cl | inactive | 
